# According to PubChem BioAssay (EPA / NIEHS):
# Calls of active or inactive are those of the source. Rule for the calls: active = hit-call score of the fitted dose curve at least 0.9, where 1 is the maximum; inactive = score below 0.9.
# Experiments:
# Conditions in all cases: mRNA level, 48 h; actives raise or lower the signal
# [1] = read-out: Forkhead box O3 (FOXO3), FOXO3 (gene 2309); experiment: LTEA_HepaRG_FOXO3: Life Technologies and Expression Analysis (LTEA) Assay for Forkhead box O3 (FOXO3) using HepaRG (AID 2283459)
# Method in brief: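 Gene-expression endpoint: FOXO3 transcript level by qRT-PCR in HepaRG cultures treated 48 h with chemicals up to 100 uM (half-log, 0.5% DMSO vehicle).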
# [2] = read-out: growth arrest and DNA damage 45 (GADD45B), GADD45B (gene 4616); experiment: LTEA_HepaRG_GADD45B: Life Technologies and Expression Analysis (LTEA) Assay for growth arrest and DNA damage 45 (GADD45B) using HepaRG (AID 2283461)
# Method in brief: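 Transcript level quantified by Fluidigm TaqMan qRT-PCR with three housekeeping genes for normalization, analyzed for up- or down-regulation against 0.5% DMSO. HepaRG cultures dosed 48 h at eight half-log concentrations up to 100 uM, duplicates.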
# [3] = read-out: ABC Transporter (ABCB11), ABCB11 (gene 8647); experiment: LTEA_HepaRG_ABCB11: Life Technologies and Expression Analysis (LTEA) Assay for ABC Transporter (ABCB11) using HepaRG (AID 2283463)
# Method in brief: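 Using HepaRG cultures held in 0.5% DMSO, chemicals were tested at half-log dilutions from 100 uM for 48 h. Induction or suppression of ABCB11 mRNA, normalized to ACTB, GAPDH and POLR2A, was fitted bidirectionally against vehicle.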
# [4] = read-out: ABC Transporter (ABCC2), ABCC2 (gene 1244); experiment: LTEA_HepaRG_ABCC2: Life Technologies and Expression Analysis (LTEA) Assay for ABC Transporter (ABCC2) using HepaRG (AID 2283464)
# Method in brief: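 Endpoint is ABCC2 transcript level from qRT-PCR, normalized to three housekeeping genes and fitted bidirectionally relative to DMSO. Human HepaRG cells received test chemical for 48 h at up to 100 uM (8 points, half-log steps, 0.5% DMSO), duplicate wells.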
# [5] = read-out: Broad substrate specificity ATP-binding cassette transporter ABCG2 (Homo sapiens) (UniProt Q9UNQ0); experiment: LTEA_HepaRG_ABCG2: Life Technologies and Expression Analysis (LTEA) Assay for ABC Transporter (ABCG2) using HepaRG (AID 2283465)
# Method in brief: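 Gene expression of ABCG2 in HepaRG liver cells is quantified by qRT-PCR following 48 h exposure across an eight-point series topping at 100 uM. Values come from bidirectional fitting relative to DMSO vehicle.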
# [6] = read-out: ATP-citrate lyase (ACLY), ACLY (gene 47); experiment: LTEA_HepaRG_ACLY: Life Technologies and Expression Analysis (LTEA) Assay for ATP-citrate lyase (ACLY) using HepaRG (AID 2283466)
# Method in brief: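 ACLY expression changes in human HepaRG liver cells are quantified by qRT-PCR after 48 h exposure to test chemicals (maximum 100 uM, half-log steps). Values are fitted in both directions relative to 0.5% DMSO vehicle.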
# [7] = read-out: Alkaline Phosphatase, Placental (ALPP) gene, ALPP (gene 250); experiment: LTEA_HepaRG_ALPP: Life Technologies and Expression Analysis (LTEA) Assay for Alkaline Phosphatase, Placental (ALPP) gene using HepaRG (AID 2283468);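 for AC50: differentiated human HepaRG liver cells in serum-free induction medium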
# Method in brief: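 ALPP transcript level, measured by qRT-PCR and normalized to three housekeeping genes (ACTB, GAPDH, POLR2A), after 48 h dosing of differentiated HepaRG in serum-free induction medium. Top concentration 100 uM with half-log dilutions (8 points, 0.5% DMSO, duplicates); bidirectional fitting relative to DMSO.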
# [8] = read-out: Bcl-2 (BAX) gene, BAX (gene 581); experiment: LTEA_HepaRG_BAX: Life Technologies and Expression Analysis (LTEA) Assay for Bcl-2 (BAX) gene using HepaRG (AID 2283470)
# Method in brief: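 Gene expression measured by Fluidigm qRT-PCR with three housekeeping genes for normalisation. HepaRG cells, plated 48 h beforehand, treated 48 h at up to 100 uM (8-point, half-log) in 0.5% DMSO. Bidirectional fitting versus DMSO.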
# [9] = read-out: adenosine kinase (ADK) gene, ADK (gene 132); experiment: LTEA_HepaRG_ADK: Life Technologies and Expression Analysis (LTEA) Assay for adenosine kinase (ADK) gene using HepaRG (AID 2283471)
# Method in brief: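 Differentiated HepaRG cells dosed 48 h in serum-free induction medium, 0.5% DMSO vehicle, eight half-log concentrations from 100 uM, in duplicate. ADK mRNA by TaqMan qRT-PCR normalised to ACTB, GAPDH, POLR2A; bidirectional fit versus DMSO.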
# [10] = read-out: Alpha-fetoprotein (AFP) gene, AFP (gene 174); experiment: LTEA_HepaRG_AFP: Life Technologies and Expression Analysis (LTEA) Assay for Alpha-fetoprotein (AFP) gene using HepaRG (AID 2283472)
# Method in brief: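 AFP transcript measured by TaqMan qRT-PCR with three housekeeping genes for normalization, after 48 h chemical treatment of HepaRG cells (top 100 uM, half-log steps, 0.5% DMSO). Gain or loss fitted against vehicle.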
# BCL2L11 (gene 10018) = experiment: LTEA_HepaRG_BCL2L11: Life Technologies and Expression Analysis (LTEA) Assay for Bcl-2 (BCL2L11) gene using HepaRG (AID 2283473)
# Method in brief: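 BCL2L11 transcript levels are measured by Fluidigm qRT-PCR, normalized to three housekeeping genes. HepaRG cultures were plated 48 h, then treated 48 h with test chemical (top 100 uM, half-log, 0.5% DMSO vehicle); curves were fitted bidirectionally against DMSO.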
# [11] = read-out: Apolipoprotein A-V (APOA5) gene, APOA5 (gene 116519); experiment: LTEA_HepaRG_APOA5: Life Technologies and Expression Analysis (LTEA) Assay for Apolipoprotein A-V (APOA5) gene using HepaRG (AID 2283474)
# Method in brief: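 APOA5 transcript levels were quantified by qRT-PCR, normalized to three housekeeping genes, after 48 h chemical treatment of HepaRG cells (8 points, 100 uM maximum, half-log steps, 0.5% DMSO). Curves fitted in both directions against vehicle.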
# [12] = read-out: Apoptosis regulator Bcl-2 (Homo sapiens) (UniProt P10415); experiment: LTEA_HepaRG_BCL2: Life Technologies and Expression Analysis (LTEA) Assay for Bcl-2 gene using HepaRG (AID 2283475)
# Method in brief: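 qRT-PCR of BCL2 transcript, normalized to three housekeeping genes (ACTB, GAPDH, POLR2A), after 48 h chemical exposure of HepaRG cells; concentrations top 100 uM with half-log dilutions, 0.5% DMSO vehicle, duplicates; changes up or down fitted relative to vehicle.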
# [13] = read-out: Bcl-2 (BID) gene, BID (gene 637); experiment: LTEA_HepaRG_BID: Life Technologies and Expression Analysis (LTEA) Assay for Bcl-2 (BID) gene using HepaRG (AID 2283476)
# Method in brief: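 Duplicate 48 h treatments of HepaRG cells in serum-free induction medium spanned 100 uM downward in half-log steps, 0.5% DMSO. Transcript change quantified by qRT-PCR against three housekeeping genes, fitted up or down versus DMSO.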
# [14] = read-out: ABC Transporter (ABCB1), ABCB1 (gene 5243); experiment: LTEA_HepaRG_ABCB1: Life Technologies and Expression Analysis (LTEA) Assay for ABC Transporter (ABCB1) using HepaRG (AID 2283460)
# Method in brief: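 Human liver HepaRG line treated 48 h with up to 100 uM compound (eight half-log points, 0.5% DMSO); ABCB1 mRNA change fitted bidirectionally against DMSO controls.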
# [15] = read-out: Peroxisomal acyl-coenzyme A oxidase 1 (ACOX1) gene, ACOX1 (gene 51); experiment: LTEA_HepaRG_ACOX1: Life Technologies and Expression Analysis (LTEA) Assay for Peroxisomal acyl-coenzyme A oxidase 1 (ACOX1) gene using HepaRG (AID 2283467)
# Method in brief: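 Human HepaRG hepatic cultures, 48 h treatment with test chemicals up to 100 uM. ACOX1 expression read by qRT-PCR relative to 0.5% DMSO vehicle.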
# [16] = read-out: Bcl-2 (BAD) gene, BAD (gene 572); experiment: LTEA_HepaRG_BAD: Life Technologies and Expression Analysis (LTEA) Assay for Bcl-2 (BAD) gene using HepaRG (AID 2283469)
# Method in brief: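 Activity values reflect up- or down-regulation of BAD mRNA in human HepaRG hepatic cells treated 48 h in serum-free medium, with eight-point half-log dosing capped at 100 uM and 0.5% DMSO vehicle.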
# [17] = read-out: ABC Transporter (ABCC3), ABCC3 (gene 8714); experiment: LTEA_HepaRG_ABCC3: Life Technologies and Expression Analysis (LTEA) Assay for ABC Transporter (ABCC3) using HepaRG (AID 2283462)
# Method in brief: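 Transcript level by TaqMan qRT-PCR, normalised to three housekeeping genes, fitted in both directions relative to vehicle. Chemicals tested in duplicate at eight half-log concentrations up to 100 uM for 48 h on HepaRG cells (0.5% DMSO).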
# Chain of Broad substrate specificity ATP-binding cassette transporter ABCG2 (Homo sapiens) (Q9UNQ0 whole entry, looked up): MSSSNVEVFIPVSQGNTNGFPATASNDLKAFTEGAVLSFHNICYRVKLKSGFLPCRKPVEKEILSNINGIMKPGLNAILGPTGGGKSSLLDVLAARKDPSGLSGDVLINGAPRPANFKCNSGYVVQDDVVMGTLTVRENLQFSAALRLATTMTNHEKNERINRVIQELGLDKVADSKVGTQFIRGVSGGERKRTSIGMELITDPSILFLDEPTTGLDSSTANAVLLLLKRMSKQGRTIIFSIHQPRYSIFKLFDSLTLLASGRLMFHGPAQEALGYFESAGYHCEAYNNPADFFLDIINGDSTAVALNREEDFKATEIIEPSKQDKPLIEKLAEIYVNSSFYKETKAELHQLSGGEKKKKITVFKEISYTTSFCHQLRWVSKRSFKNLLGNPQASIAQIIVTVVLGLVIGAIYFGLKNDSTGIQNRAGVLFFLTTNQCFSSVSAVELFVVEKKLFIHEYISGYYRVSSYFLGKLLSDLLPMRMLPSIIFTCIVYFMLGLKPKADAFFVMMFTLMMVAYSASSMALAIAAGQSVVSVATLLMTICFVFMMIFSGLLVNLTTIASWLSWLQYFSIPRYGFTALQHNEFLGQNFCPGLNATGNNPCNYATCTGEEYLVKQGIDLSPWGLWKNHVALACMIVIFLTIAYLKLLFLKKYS
# Chain of Apoptosis regulator Bcl-2 (Homo sapiens) (P10415 whole entry, looked up): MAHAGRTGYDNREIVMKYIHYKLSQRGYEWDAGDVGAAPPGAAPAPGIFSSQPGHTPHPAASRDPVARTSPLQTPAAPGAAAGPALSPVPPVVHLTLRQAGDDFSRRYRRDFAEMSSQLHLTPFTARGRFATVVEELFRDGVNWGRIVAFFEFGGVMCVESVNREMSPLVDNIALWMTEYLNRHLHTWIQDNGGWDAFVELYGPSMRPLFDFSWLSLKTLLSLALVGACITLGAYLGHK
structure (smiles),measurement,setting,value
COc1cccc(-c2ccc(/C=C\CN3CCCCCC3)cc2Cl)c1,outcome,[1],inactive
same,AC50,[2],76.2 µM (active)
same,AC50,[3],69.3 µM (active)
same,AC50,[4],75.4 µM (active)
same,AC50,[5],37.8 µM (active)
same,outcome,[6],inactive
same,AC50,[7],45.2 µM (active)
same,AC50,[8],74.5 µM (active)
same,outcome,[9],inactive
same,outcome,[10],inactive
same,outcome,BCL2L11 (gene 10018),inactive
same,AC50,[11],71.7 µM (active)
same,AC50,[12],67.4 µM (active)
same,outcome,[13],inactive
CC1(C)C(=O)N(Br)C(=O)N1Br,outcome,[1],inactive
same,outcome,[14],inactive
same,outcome,[2],inactive
same,outcome,[3],inactive
same,outcome,[4],inactive
same,outcome,[5],inactive
same,outcome,[6],inactive
same,outcome,[15],inactive
same,outcome,[7],inactive
same,outcome,[8],inactive
same,outcome,[9],inactive
same,outcome,[10],inactive
same,outcome,BCL2L11 (gene 10018),inactive
same,outcome,[11],inactive
same,outcome,[13],inactive
Nc1cccc(N)c1,outcome,[1],inactive
same,outcome,[2],inactive
same,outcome,[3],inactive
same,outcome,[4],inactive
same,outcome,[5],inactive
same,outcome,[6],inactive
same,outcome,[7],inactive
same,outcome,[16],inactive
same,outcome,[8],inactive
same,outcome,[9],inactive
same,outcome,[10],inactive
same,outcome,BCL2L11 (gene 10018),inactive
same,outcome,[11],inactive
same,outcome,[12],inactive
same,outcome,[13],inactive
CCOC(=O)COc1ccc2c(c1)CC(NCC(O)c1cccc(Cl)c1)CC2 (stereo not drawn),outcome,[1],inactive
same,outcome,[2],inactive
same,outcome,[17],inactive
same,outcome,[3],inactive
same,outcome,[4],inactive
same,outcome,[5],inactive
same,outcome,[6],inactive
same,AC50,[7],16 µM (active)
same,outcome,[8],inactive
same,outcome,[9],inactive
same,outcome,[10],inactive
same,outcome,BCL2L11 (gene 10018),inactive
same,outcome,[11],inactive
same,outcome,[13],inactive
O=c1n(CC2CO2)c(=O)n(CC2CO2)c(=O)n1CC1CO1 (stereo not drawn),outcome,[1],inactive
same,outcome,[14],inactive
same,AC50,[2],79.1 µM (active)
same,AC50,[3],88 µM (active)
same,outcome,[4],inactive
same,outcome,[5],inactive
same,outcome,[6],inactive
same,outcome,[7],inactive
same,outcome,[16],inactive
same,AC50,[8],83.4 µM (active)
same,outcome,[9],inactive
same,outcome,[10],inactive
same,outcome,BCL2L11 (gene 10018),inactive
same,outcome,[11],inactive
same,outcome,[13],inactive
Nc1nc2ncc(CNc3ccc(C(=O)N[C@@H](CCC(=O)O)C(=O)O)cc3)nc2c(=O)[nH]1,outcome,[1],inactive
same,outcome,[2],inactive
same,outcome,[3],inactive
same,outcome,[4],inactive
same,outcome,[5],inactive
same,outcome,[6],inactive
same,outcome,[15],inactive
same,outcome,[7],inactive
same,outcome,[16],inactive
same,outcome,[8],inactive
same,outcome,[9],inactive
same,outcome,[10],inactive
same,outcome,BCL2L11 (gene 10018),inactive
same,outcome,[11],inactive
same,outcome,[13],inactive
CC(C)(O)c1coc(S(=O)(=O)NC(=O)Nc2c3c(cc4c2CCC4)CCC3)c1,outcome,[1],inactive
same,outcome,[14],inactive
same,outcome,[2],inactive
same,AC50,[3],50 µM (active)
same,outcome,[4],inactive
same,outcome,[5],inactive
same,outcome,[6],inactive
same,outcome,[7],inactive
same,outcome,[8],inactive
same,outcome,[9],inactive
same,outcome,[10],inactive
same,outcome,BCL2L11 (gene 10018),inactive
same,outcome,[11],inactive
same,outcome,[12],inactive
CCOCCO,outcome,[1],inactive
same,outcome,[14],inactive
same,outcome,[2],inactive
same,outcome,[3],inactive
same,outcome,[4],inactive
same,outcome,[5],inactive
same,outcome,[6],inactive
same,outcome,[7],inactive
same,outcome,[16],inactive
same,outcome,[8],inactive
same,outcome,[9],inactive
same,outcome,[10],inactive
same,outcome,BCL2L11 (gene 10018),inactive
same,outcome,[11],inactive
same,outcome,[12],inactive
same,outcome,[13],inactive
